In all, about 63,000 compounds went through this assay and about 1,100 (1.7%) were called active. The sample holds actives, similar compounds and a random draw of the others, so the mix is not that of the screen. Cut-off read from the data, not from the text of the source: active = cytotoxicity above about 50%; inactive = the rest. Measured potencies and affinities stand elsewhere.
Experiment: HPDE-C7 pancreatic duct cell viability loss – fluorescence, HTS (AID 430);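 note: cells exposed to compound for 48 hours before viability readout; 0% = vehicle and 100% = reference cytotoxic drug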
Settings: HPDE-C7 pancreatic duct cells viability, at 10 µM, active compounds read high

SMILES	cytotoxicity
CC(C)n1c(SCC(N)=O)nc2c1c(=O)n(C)c(=O)n2C	-8.7% (inactive)
COc1ccc(C(NC(C)=O)c2ccc3cccnc3c2O)c(OC)c1 (stereo unspecified)	11.7% (inactive)
CCOC(=O)c1c(C)[nH]c(C(=O)OC/C(O)=C(\C#N)c2nc3ccccc3[nH]2)c1C	89.8% (active)
CCOC(=O)c1ccc(NC(=O)N2CCc3ccccc32)cc1	5.4% (inactive)
O=C(Cc1cccs1)N1CCCC(c2nc3c(nnn3Cc3ccc(F)cc3)c(=O)[nH]2)C1 (stereo unspecified)	3.7% (inactive)
CCOC(=O)C1=C(c2ccccc2)NC(SCC(=O)Nc2ccc(C)cc2)=C(C#N)C1c1ccco1 (stereo unspecified)	10.3% (inactive)
Cc1ccc(S(=O)(=O)N2CCOCC2)cc1C(=O)O	-13.5% (inactive)
COc1ccc(/C=N/n2cc(-c3ccccc3)nc2N)cc1	65.5% (active)
CCC(=O)Nc1cc(NC(=O)CSc2ncc(-c3ccc(F)cc3)n2Cc2ccco2)ccc1C	3.8% (inactive)
O=C(NCC(F)(F)F)Nc1nnc(C(F)(F)F)s1	12.3% (inactive)
COc1cc(C2C(C#N)=C(C)NC3=C2C(=O)CC(C)(C)C3)cc(OC)c1O (stereo unspecified)	3.7% (inactive)
O=C(O)C(CC(=O)N1CCOCC1)NCc1ccccc1 (stereo unspecified)	5.6% (inactive)
O=C(O)c1c(-c2ccccc2)c2oc3ccccc3c2[nH]c1=O	89.7% (active)
Cn1c(C(=O)Nc2ccc3c(c2)OCO3)cc2c(=O)n(C)c3ccccc3c21	18% (inactive)
COc1cccc(NC(=O)CNC(=O)c2ccc(F)cc2)c1	-1% (inactive)
COc1ccccc1NC(=O)N(Cc1ccco1)Cc1cc2ccc(C)c(C)c2[nH]c1=O	72.8% (active)
O=C(CCCn1c(=S)[nH]c2ccccc2c1=O)N1CCOCC1	-24.3% (inactive)
CC(=O)c1cccc(S(=O)(=O)N(CCCO)Cc2cc3ccc(C)cc3[nH]c2=O)c1	-3.7% (inactive)
CCC(=O)Nc1nc(C)nc(C)c1C(C)=O	-5.6% (inactive)
CC(=O)OCC1OC(n2ccc(=O)[nH]c2=O)C(O)C1O (stereo unspecified)	-11.3% (inactive)
CC(=O)Oc1c(S(=O)(=O)c2ccccc2)c(C)nn1C(C)(C)C	13.3% (inactive)
CC1CCCN(S(=O)(=O)c2ccc(C(=O)Nc3nnc(-c4ccccc4Cl)o3)cc2)C1 (stereo unspecified)	60.8% (active)
COc1ccc(C2C3=C(Nc4ncnn42)c2ccccc2CC3)cc1OC (stereo unspecified)	32.9% (inactive)
O=C(Nc1nnc(-c2ccccc2)o1)Nc1ccccc1Cl	22.1% (inactive)

SMILES	cytotoxicity
O=C(Nc1ccc(N2CCOCC2)c(Cl)c1)c1ncn[nH]1	-2.8% (inactive)
CC(C)CC(OC(=O)c1ccco1)C(=O)NC1CCCCC1 (stereo unspecified)	-5.1% (inactive)
COc1cc(-c2ccccc2)nc(N)n1	-3.4% (inactive)
COc1ccccc1C(=O)Nc1nnc(-c2ccc(Cl)cc2)o1	-10.4% (inactive)
O=C(Nc1cccc(NC(=O)c2ccc(-c3cccc(Br)c3)o2)c1)c1ccco1	63% (active)
Cc1ccc(C)c(NC(=O)c2nnn(Cc3ccccc3C)c2N)c1	1.7% (inactive)
Cc1cc(Nc2nc3c(c(=O)n(C)c(=O)n3C)n2C)n(-c2ccccc2)n1	-9% (inactive)
CC12CCC(C(N)=O)(c3nc4ccccc4nc31)C2(C)C (stereo unspecified)	-7.6% (inactive)
O=C(Nc1ccc2c(c1)oc1ccccc12)c1ccc(Br)o1	3.1% (inactive)
Cc1ccc(Nc2nc(CSc3nnnn3-c3ccccc3)cs2)cc1	32.1% (inactive)
C=C(C)COc1ccc2c3c(c(=O)oc2c1OCC(=C)C)CCC3	11.5% (inactive)
COc1ccc(-n2c(SCCC#N)nnc2-c2cc(Cl)ccc2OC)cc1Cl	50.2% (active)
CC(=O)C1=C(C)NC(SCC(=O)c2cc(Cl)ccc2Cl)=C(C#N)C1c1ccco1 (stereo unspecified)	53% (active)
C=CCN(CC=C)S(=O)(=O)c1ccc2nc(NC(=O)C(C)C)sc2c1	76.7% (active)
Cc1ccc(Cc2c(C)nc3nc(SCC(=O)NCc4ccco4)nn3c2C)cc1	61.8% (active)
COCCNc1oc(-c2ccccc2Cl)nc1C#N	-6% (inactive)
CCCOc1ccc(C2C(=O)N(C3CCCCC3)CC(=O)N2CCC)cc1OC (stereo unspecified)	-24.3% (inactive)
O=C1CSC(c2ccccc2F)N1c1cc(Cl)ccc1O (stereo unspecified)	9.2% (inactive)
CCOc1cc2[nH]c(=O)n(CCC(=O)N3CCN(c4ccccc4OC)CC3)c(=O)c2cc1OCC	-8.1% (inactive)
CC1(C)Cc2ccccc2-c2nc(NCCO)n(-c3ccccc3)c(=O)c21	-0.1% (inactive)
Cc1cnc(C(=O)Nc2ccc(N3CCOCC3)cc2)cn1	1.3% (inactive)
CCC1Oc2ccccc2N(CC(=O)NCCC2=CCCCC2)C1=O (stereo unspecified)	0.8% (inactive)
CC(C)n1nc(C(=O)Nc2nc3ccc(S(C)(=O)=O)cc3s2)c2ccccc2c1=O	54.4% (active)
CCOC(=O)c1cnn(-c2ncnc3c2oc2ccccc23)c1N	-2.5% (inactive)

SMILES	cytotoxicity
COCCOC(=O)C1=C(C)NC(=O)NC1c1ccc(OC(=O)c2ccco2)c(OC)c1 (stereo unspecified)	-1.8% (inactive)
Cc1cccc(C)c1NC(=O)N1CCC(n2cnc3ccccc32)CC1	-24.3% (inactive)
O=C(Nc1ccc(-c2noc(-c3cccs3)n2)cc1)c1cccnc1	53.2% (active)
Cn1c(CNC(=O)c2ccc(F)cc2)nc2ccccc21	0.8% (inactive)
COc1ccc(NS(=O)(=O)c2cc(C)ccc2OC)cc1OC	10.3% (inactive)
CCNS(=O)(=O)c1ccc(NC(=O)c2ccccc2OCC)cc1	10.2% (inactive)
CCC(c1nnnn1CCc1ccccc1)N(Cc1ccco1)Cc1cc2cc(C)cc(C)c2[nH]c1=O (stereo unspecified)	10.7% (inactive)
Oc1ccc(N=Cc2ccc(O)c(O)c2)cc1	18% (inactive)
O=C(Cn1nnc(-c2ccc(N3CCOCC3)cc2)n1)OC1CCCCC1	-25.2% (inactive)
COc1ccc(Cn2c3nc4ccccc4nc3c3c(=O)n(Cc4ccco4)cnc32)cc1	20.7% (inactive)
Cc1cc(=O)n2[nH]c(C)c(-c3ccccc3)c2n1	-5% (inactive)
OC(CN1CCN(c2cccc(C(F)(F)F)c2)CC1)c1c[nH]c2ccccc12 (stereo unspecified)	26.7% (inactive)
O=C(CCN1CCN(c2ccccc2F)CC1)Nc1ccccc1F	-8.5% (inactive)
COc1ccc(NC(=O)CC2CCCCC2)cc1OC	-11.1% (inactive)
Cc1c(NC(=O)c2ccc3c(c2)OCO3)cccc1-c1nc2ccccc2o1	-9.8% (inactive)
N#CCCN(Cc1cccnc1)C(=O)c1ccc(S(=O)(=O)N2CCOCC2)cc1	-11% (inactive)
COc1ccc(-n2c(Cc3cccn3C)nnc2SCC(=O)NCC2CCCO2)cc1 (stereo unspecified)	-8.1% (inactive)
Cc1cc(C)c2c3c(c(-c4ccccc4)n2n1)c(=O)n(C)c(=O)n3C	-6.5% (inactive)
O=C(OC1CCCCC1)c1ccc(NC(=O)c2ccco2)cc1	58.1% (active)
COCc1nnc(NC(=O)c2ccc(S(=O)(=O)N3CCCCCC3)cc2)o1	3.2% (inactive)
COc1cc(C)c(Br)cc1S(=O)(=O)N1CCOCC1	-9.6% (inactive)
CC(C)(C)NC(=O)CSc1nsc(SCC(=O)NC(C)(C)C)c1C#N	1.2% (inactive)
COc1ccccc1-c1nnc(SCC(=O)Nc2c(Cl)cccc2Cl)o1	-1.3% (inactive)
O=C(CCCC(=O)N(CC(=O)NC1CCCC1)C1CCCC1)Nc1ccccn1	-20.8% (inactive)

SMILES	cytotoxicity
COc1ccc(C2C3=C(CC(C)(C)CC3=O)Nc3n[nH]c(C)c32)cc1 (stereo unspecified)	-9.3% (inactive)
Cc1ccc(S(=O)(=O)n2nc(OC(=O)c3c(-c4ccccc4Cl)noc3C)cc2N)cc1	79.3% (active)
COc1ccccc1N1CCN(CC(=O)Nc2cc(C)nn2-c2nc(C)cc(C)n2)CC1	52.4% (active)
Cc1[nH]nc(-c2ccc(O)cc2O)c1-c1ccc(Cl)cc1	60.1% (active)
O=C(c1ccc(Cn2cc(Cl)cn2)cc1)N1CCN(c2ccccc2)CC1	12.3% (inactive)
CC(C)COC(=O)C(C#N)c1nc2ccccc2nc1N1CCN(Cc2ccccc2)CC1 (stereo unspecified)	-14% (inactive)
CC1(C)C2CC=C(/C=N/n3cnnc3)C1C2 (stereo unspecified)	-4.1% (inactive)
COc1cccc(C2C3=C(N=C4SCC(=O)N42)c2ccccc2CC3)c1OC (stereo unspecified)	-2.4% (inactive)
COC(=O)c1cc(Cc2ccc(N)c(C(=O)OC)c2)ccc1N	1.9% (inactive)
OCCOCCN1CCN(C(c2ccccc2)c2ccc(Cl)cc2)CC1 (stereo unspecified)	50.4% (active)
COc1nc(NC23CC4CC(CC(C4)C2)C3)nc(OC)n1	-8% (inactive)
Cc1cccn2c(=O)c3cc(C(=O)NCCN4CCOCC4)c(=N)n(CCc4ccccc4)c3nc12	4.4% (inactive)
Cc1nn(-c2ccccc2)c(N2CCCC2)c1/C=N/n1cnc2scc(-c3ccccc3)c2c1=O	24.5% (inactive)
COCc1cc(=O)[nH]c(Nc2nc(C)c3ccc(C)cc3n2)n1	5.4% (inactive)
N#CC(C#N)=c1ccc2c(c1)N1C3=C(CCCC3)CC3CCCCC31N=2 (stereo unspecified)	72% (active)
CCn1c(SCC(=O)N(C(C)C)C(C)C)nnc1-c1cc2ccccc2cc1O	-2.4% (inactive)
COc1ccc(-c2nnc(NC(=O)c3ccc(S(=O)(=O)N4COCC4(C)C)cc3)o2)cc1	28.7% (inactive)
COc1ccc2c3c(cccc13)OCC2=O	8.3% (inactive)
CCc1nc(SCC(=O)N2CCN(C(=O)c3ccco3)CC2)c2c3c(sc2n1)CCCC3	3% (inactive)
O=C(NCc1nc2ncc(Br)cc2[nH]1)c1ccccc1	-4.4% (inactive)
Cn1c(C(=O)Nc2ccc3c(c2)OCCO3)cc2c(=O)n(C)c3ccccc3c21	60% (active)
COc1ccc(CN(CCCN2CCOCC2)S(=O)(=O)N(C)C)cc1OC	-7.2% (inactive)
Cc1ccc(SC/C(O)=C(\C#N)c2nc3ccccc3s2)cc1	79.2% (active)
COc1ccc(OC)c(NC(=O)c2cc(-c3cc(Cl)ccc3O)n[nH]2)c1	12.2% (inactive)

— PubChem BioAssay AID430 (Sanford-Burnham Center for Chemical Genomics, 2006)
